Experimental data from the supplement of paper PMC6555819.

test system: VDR:RXRa (NR concentration 270 nM, RXRa partner concentration 90 nM); test: PBM binding z-score (relative to random genomic background probes); higher = stronger binding; sequences stand for … in GC…GCGATTGACAGCGTAGAATGAAGG
Method: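 Protein-binding microarray (Agilent 4x180K custom design, double-stranded 60-nt probes: 5' GC cap, 34-nt variable region, 24-nt constant primer region; full probe sequence given). Purified or IVT nuclear receptor:RXRα heterodimers (3:1 NR:RXRα, mostly 270:90 nM) or homodimers were incubated for 1 h in PBS with 2% milk and no ligand, then detected with Alexa488 antibodies. Fluorescence from o1-orientation probes (~5 replicates averaged) was converted to z-scores against 500 random hg19 background probes. Variable regions are seed direct-repeat (DR0–DR5) sites, all their single-nucleotide variants and half-site ablations.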

| Sequence | PBM binding z-score |
| --- | --- |
| ATCTCTAGGTAAAGAAAGTTCAGTGAATGCAAAT | 2.17 |
| GCTTATGGGTCAAAGGTTATAGCATGAATAGAAT | 4.82 |
| TAGCCTAGGCCATTGGGCCAGTATAGTACGCATC | -0.626 |
| TCTCGGAGGGCACGAAGGTCAGAGCTTTCCAGAG | 5.15 |
| AGAATGAGGTTACCAAAGATCACGGAAACGCTTG | 1.97 |
| GCTAGCAGGCCATTTGAGTCACTCAATGACGGGC | -0.568 |
| AATACAGGGTCATCGCAGGCCAGAGTACGCACAG | 5.31 |
| TAGCCTAGGTCATTGGGCCACTATAGTACGCATC | 2.23 |
| ATCCCTAGGTAAAGTTCAGTGAAAGATCGATAGA | 1.37 |
| AGAACGAGGGCACGCTGAGTTGATAGAAGAGTAG | 2.26 |
| CGAACTAGGTCAGAACAGGACAGTGTAGGATGAT | 0.86 |
| TCTTGTGGATCAAGCAGGTTAAGAAAGCCTGAGT | 0.403 |
| TCTATTAGTTAAAGGGCAACCGACGAGTCCGTTT | 1.46 |
| TCGAGTAGGTTACCAATGGGGCATTCCGCTTTCT | 0.11 |
| GGAACGAGGGCATCCGAGTTGATAGCATGGCGAT | 3.18 |
| CGAACGAGGGCATGAGTTGTTAGCAAATGCCGAT | 0.896 |
| CCTTGTTGGTCAAGGTCACACACGCTATAGGTAC | 3.83 |
| TCATATAGGTAAACAGGTGTAAGTCCGTAAGTTA | 1.6 |
| CCCCGGAGGACAACAGGAGGTCAGAGCTGCCAGA | 1.91 |
| ATATGTAGATTAAGGGTCATTCAGGTTGGTTCGC | 5.22 |

| Sequence | PBM binding z-score |
| --- | --- |
| AGAATGAGGTTATGAAGATCAGGGAATTGCGGTC | 1.44 |
| TCTTGTAGATCAAGCAGGTTAAGGAAGCCTGAGT | -0.0838 |
| TCTTGTAGTTCAAGCAGGTTAAGAAAGCCTGAGT | 3.32 |
| CCTTACGGGTCACGAGGTTAGAGCACGACGAGCG | 4.98 |
| GCGATTGGGGCATCAGCAGGTTACCATAACTTAA | 0.0705 |
| ATCTCTAGGTAAAGACAGTTCAGTGAATGCAAAT | 1.53 |
| AGAATGAGGTTCCCAAAGATCAGGGAAACGCTTG | -0.0526 |
| CGTCAAAGTTCAAGATAACGTAACAGAAAGCAGC | 3.2 |
| TCTGCTAGGTCGACGATGGTCAGCTAATCTGCTA | -0.229 |
| AGAATGAGGTTATACGTAGTTCAGGGAAGAAAGT | 3.09 |
| AGAACGAGGGCACGCTGAGTTGAGAGCAGAGTAG | 1.59 |
| CTACCAAGGTGAACCAGGTCGTTGATTACTATTC | 4.93 |
| ATCGAAAGGTCGAGGTGAGTAGAGAGAAAGGGAA | 2.27 |
| GCTTGTAGATCAAGGTTAAGCAAGACTAAGCTAA | 0.0624 |
| GCTCGGAGGACAAGGTCTGAGCTTTGTCCGTAGA | -0.681 |
| ACTAGCAGGCCAATTTTGGGTCACTCAAACAAAG | 0.456 |
| CCTAGGTGGTCAGGAGGTCACACACCGGATATGA | 3.76 |
| CAAACTAGGGCACCGGAAGGTCAAAGTCCGCATG | 3.69 |
| CCAACTGGGGCAAGGTTACCATAACGCACAGCCA | 0.166 |
| ATCGAAAGGTCGCGAGGTGAGTATACAGAAAGGC | 3.53 |
